Columns and labels:
Assay in all cases: log2 ratio of Biotin-Ahx-Ub-VS probe labelling (fragment/DMSO); higher = less target engagement (more negative = stronger competition), active = hit call of the paper (q ≤ 0.05, log2 ratio ≤ -1)
Conditions in all cases: compound concentration: 200 uM; treatment time: 3 h
[1] = biological target: T1, USP42 (UniProt Q9H9J4)
T1 sequence (whole entry): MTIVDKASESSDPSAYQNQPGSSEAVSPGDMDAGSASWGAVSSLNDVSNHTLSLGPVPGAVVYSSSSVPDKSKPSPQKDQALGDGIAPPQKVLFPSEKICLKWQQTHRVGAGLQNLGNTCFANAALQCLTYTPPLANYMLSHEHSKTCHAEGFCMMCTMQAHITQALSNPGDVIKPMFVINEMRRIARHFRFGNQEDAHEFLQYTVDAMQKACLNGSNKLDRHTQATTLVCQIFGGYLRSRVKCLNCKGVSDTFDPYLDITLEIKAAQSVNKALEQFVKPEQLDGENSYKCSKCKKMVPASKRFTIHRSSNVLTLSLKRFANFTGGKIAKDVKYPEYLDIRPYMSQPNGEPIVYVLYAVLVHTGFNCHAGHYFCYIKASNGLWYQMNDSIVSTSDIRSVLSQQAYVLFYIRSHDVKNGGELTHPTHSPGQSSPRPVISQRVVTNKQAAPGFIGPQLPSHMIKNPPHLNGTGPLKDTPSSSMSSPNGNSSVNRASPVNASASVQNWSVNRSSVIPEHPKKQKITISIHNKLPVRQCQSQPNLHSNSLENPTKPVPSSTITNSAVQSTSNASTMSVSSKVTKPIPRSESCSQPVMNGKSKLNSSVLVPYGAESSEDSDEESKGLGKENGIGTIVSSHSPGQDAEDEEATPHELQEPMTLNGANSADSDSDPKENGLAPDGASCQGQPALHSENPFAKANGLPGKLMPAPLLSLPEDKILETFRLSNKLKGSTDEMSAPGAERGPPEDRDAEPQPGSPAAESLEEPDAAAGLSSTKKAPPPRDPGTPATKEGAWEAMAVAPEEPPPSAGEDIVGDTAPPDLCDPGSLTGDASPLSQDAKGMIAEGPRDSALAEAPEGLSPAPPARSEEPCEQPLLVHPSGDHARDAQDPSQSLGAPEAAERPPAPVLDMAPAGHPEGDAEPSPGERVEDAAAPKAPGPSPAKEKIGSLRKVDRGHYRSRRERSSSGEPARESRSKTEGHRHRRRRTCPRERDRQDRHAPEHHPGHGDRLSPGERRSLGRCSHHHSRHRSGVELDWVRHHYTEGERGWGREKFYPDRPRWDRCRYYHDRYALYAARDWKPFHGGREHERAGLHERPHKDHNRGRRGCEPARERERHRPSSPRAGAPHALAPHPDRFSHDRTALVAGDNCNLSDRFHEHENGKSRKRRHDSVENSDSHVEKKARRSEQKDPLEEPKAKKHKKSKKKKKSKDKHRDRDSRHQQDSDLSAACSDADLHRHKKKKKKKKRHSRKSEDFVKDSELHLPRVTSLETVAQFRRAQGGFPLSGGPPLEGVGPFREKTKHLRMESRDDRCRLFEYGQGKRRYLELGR
Method in brief: (§1)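 Using Biotin-Ahx-Ub-VS at 0.5 µM final for 1 h, DUBs were labelled in HEK293T lysate (495 µg per sample) that had first been treated in triplicate with fragment at 200 µM or vehicle for 3 h. NeutrAvidin enrichment, LysC and trypsin digestion and diaPASEF LC-MS/MS followed. Spectronaut label-free quantities were global-median-normalised. Values are average log2 fragment/vehicle ratios by unpaired t-test, using proteins with ≥2 unique peptides.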

[2] = biological target: USP46 (UniProt P62068)
USP46, sequence (P62068 whole entry): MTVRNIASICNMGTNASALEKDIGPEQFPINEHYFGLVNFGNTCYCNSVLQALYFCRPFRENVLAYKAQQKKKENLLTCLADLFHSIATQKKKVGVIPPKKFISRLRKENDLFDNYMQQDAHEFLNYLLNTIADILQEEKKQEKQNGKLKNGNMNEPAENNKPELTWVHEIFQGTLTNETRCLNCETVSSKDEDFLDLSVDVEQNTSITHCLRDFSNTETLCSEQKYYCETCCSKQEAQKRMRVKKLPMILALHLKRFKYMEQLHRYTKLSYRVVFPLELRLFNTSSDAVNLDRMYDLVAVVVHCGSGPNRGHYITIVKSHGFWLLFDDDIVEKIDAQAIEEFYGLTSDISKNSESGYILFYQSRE
Method in brief: as §1

[3] = biological target: T2, USP47 (UniProt Q96K76)
T2 sequence (whole entry): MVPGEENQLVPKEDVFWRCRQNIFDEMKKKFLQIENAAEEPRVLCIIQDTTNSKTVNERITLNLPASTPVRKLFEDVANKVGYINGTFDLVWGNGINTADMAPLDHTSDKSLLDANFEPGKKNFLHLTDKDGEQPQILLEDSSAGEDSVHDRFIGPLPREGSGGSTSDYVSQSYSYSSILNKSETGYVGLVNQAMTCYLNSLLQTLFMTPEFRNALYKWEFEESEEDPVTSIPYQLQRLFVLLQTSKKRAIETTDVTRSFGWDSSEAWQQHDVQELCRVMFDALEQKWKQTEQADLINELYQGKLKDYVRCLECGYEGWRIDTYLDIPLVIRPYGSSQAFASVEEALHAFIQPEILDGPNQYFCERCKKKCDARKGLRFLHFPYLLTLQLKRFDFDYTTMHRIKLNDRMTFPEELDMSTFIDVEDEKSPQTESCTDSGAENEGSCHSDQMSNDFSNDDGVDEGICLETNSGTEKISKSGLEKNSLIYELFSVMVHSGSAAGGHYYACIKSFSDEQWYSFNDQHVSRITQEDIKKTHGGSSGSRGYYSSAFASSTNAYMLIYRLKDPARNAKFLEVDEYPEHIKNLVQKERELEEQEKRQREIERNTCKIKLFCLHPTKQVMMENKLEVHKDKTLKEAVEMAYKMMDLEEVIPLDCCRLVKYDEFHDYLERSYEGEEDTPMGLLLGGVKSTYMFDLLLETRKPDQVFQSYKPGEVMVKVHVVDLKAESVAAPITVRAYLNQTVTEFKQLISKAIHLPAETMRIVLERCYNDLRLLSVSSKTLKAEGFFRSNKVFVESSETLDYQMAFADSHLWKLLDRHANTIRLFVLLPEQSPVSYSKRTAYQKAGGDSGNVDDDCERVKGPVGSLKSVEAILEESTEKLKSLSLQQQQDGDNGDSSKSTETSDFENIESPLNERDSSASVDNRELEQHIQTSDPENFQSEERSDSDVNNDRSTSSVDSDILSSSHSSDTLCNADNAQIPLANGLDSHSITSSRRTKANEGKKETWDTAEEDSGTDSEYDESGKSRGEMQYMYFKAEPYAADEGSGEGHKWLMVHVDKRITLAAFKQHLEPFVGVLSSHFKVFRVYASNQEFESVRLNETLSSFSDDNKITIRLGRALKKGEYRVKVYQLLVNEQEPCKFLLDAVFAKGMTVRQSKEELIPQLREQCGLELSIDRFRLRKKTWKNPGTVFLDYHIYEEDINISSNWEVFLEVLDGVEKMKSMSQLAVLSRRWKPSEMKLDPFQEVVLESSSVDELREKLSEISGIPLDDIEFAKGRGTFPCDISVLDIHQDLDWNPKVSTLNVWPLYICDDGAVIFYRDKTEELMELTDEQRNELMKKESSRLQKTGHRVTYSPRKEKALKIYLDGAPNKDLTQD
Method in brief: as §1

[4] = biological target: T3, USP48 (UniProt Q86UV5)
T3 sequence (whole entry): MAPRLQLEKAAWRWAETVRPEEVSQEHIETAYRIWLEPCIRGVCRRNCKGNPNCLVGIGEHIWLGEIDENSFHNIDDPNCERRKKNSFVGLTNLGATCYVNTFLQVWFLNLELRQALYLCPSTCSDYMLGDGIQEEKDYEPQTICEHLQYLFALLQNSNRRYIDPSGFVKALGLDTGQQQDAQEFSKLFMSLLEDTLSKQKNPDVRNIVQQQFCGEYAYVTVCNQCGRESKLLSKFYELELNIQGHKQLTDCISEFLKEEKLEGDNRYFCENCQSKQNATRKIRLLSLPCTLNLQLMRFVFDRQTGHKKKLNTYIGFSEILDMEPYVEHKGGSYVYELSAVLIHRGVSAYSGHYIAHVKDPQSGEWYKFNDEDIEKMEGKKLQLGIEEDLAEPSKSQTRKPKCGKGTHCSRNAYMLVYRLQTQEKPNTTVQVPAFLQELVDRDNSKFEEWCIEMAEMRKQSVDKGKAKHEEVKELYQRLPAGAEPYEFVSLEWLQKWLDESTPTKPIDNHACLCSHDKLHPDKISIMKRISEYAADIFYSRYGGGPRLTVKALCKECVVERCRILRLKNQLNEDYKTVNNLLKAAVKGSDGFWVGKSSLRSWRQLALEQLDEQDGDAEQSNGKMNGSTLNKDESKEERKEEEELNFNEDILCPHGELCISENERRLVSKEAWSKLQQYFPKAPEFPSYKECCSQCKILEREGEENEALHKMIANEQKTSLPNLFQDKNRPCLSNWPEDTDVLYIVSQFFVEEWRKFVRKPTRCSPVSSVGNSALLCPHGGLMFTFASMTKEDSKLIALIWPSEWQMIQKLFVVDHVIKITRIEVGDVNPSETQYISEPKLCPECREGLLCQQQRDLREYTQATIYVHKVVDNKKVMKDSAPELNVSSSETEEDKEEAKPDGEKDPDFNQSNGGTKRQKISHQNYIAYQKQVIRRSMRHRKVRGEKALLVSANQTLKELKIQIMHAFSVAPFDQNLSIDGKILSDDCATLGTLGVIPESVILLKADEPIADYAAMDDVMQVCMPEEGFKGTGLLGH
Method in brief: as §1

[5] = biological target: T4, USP5 (UniProt P45974)
T4 sequence (whole entry): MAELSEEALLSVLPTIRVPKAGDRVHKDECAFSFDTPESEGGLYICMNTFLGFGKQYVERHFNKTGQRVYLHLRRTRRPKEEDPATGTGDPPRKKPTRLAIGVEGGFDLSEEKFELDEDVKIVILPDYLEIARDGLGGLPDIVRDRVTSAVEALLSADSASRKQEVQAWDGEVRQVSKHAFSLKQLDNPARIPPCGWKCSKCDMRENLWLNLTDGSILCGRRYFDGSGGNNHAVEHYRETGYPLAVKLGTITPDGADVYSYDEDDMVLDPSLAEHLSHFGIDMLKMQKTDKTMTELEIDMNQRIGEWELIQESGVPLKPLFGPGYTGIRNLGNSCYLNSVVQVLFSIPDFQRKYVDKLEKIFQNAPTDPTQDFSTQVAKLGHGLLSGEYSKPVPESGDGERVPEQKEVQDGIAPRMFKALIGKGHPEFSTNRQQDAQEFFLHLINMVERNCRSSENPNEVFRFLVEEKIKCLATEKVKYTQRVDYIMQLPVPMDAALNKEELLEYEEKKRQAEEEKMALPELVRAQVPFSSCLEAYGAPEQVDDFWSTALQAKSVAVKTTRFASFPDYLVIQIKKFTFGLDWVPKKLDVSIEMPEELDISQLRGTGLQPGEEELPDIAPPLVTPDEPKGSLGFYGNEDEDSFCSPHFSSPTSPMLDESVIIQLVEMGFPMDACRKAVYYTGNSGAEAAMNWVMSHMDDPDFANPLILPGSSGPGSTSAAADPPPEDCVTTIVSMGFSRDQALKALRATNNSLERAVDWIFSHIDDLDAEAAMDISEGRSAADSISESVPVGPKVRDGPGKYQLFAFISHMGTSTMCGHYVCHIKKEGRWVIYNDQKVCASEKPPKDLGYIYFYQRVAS
Method in brief: as §1

[6] = biological target: USP54 (UniProt Q70EL1)
USP54, sequence (Q70EL1 whole entry): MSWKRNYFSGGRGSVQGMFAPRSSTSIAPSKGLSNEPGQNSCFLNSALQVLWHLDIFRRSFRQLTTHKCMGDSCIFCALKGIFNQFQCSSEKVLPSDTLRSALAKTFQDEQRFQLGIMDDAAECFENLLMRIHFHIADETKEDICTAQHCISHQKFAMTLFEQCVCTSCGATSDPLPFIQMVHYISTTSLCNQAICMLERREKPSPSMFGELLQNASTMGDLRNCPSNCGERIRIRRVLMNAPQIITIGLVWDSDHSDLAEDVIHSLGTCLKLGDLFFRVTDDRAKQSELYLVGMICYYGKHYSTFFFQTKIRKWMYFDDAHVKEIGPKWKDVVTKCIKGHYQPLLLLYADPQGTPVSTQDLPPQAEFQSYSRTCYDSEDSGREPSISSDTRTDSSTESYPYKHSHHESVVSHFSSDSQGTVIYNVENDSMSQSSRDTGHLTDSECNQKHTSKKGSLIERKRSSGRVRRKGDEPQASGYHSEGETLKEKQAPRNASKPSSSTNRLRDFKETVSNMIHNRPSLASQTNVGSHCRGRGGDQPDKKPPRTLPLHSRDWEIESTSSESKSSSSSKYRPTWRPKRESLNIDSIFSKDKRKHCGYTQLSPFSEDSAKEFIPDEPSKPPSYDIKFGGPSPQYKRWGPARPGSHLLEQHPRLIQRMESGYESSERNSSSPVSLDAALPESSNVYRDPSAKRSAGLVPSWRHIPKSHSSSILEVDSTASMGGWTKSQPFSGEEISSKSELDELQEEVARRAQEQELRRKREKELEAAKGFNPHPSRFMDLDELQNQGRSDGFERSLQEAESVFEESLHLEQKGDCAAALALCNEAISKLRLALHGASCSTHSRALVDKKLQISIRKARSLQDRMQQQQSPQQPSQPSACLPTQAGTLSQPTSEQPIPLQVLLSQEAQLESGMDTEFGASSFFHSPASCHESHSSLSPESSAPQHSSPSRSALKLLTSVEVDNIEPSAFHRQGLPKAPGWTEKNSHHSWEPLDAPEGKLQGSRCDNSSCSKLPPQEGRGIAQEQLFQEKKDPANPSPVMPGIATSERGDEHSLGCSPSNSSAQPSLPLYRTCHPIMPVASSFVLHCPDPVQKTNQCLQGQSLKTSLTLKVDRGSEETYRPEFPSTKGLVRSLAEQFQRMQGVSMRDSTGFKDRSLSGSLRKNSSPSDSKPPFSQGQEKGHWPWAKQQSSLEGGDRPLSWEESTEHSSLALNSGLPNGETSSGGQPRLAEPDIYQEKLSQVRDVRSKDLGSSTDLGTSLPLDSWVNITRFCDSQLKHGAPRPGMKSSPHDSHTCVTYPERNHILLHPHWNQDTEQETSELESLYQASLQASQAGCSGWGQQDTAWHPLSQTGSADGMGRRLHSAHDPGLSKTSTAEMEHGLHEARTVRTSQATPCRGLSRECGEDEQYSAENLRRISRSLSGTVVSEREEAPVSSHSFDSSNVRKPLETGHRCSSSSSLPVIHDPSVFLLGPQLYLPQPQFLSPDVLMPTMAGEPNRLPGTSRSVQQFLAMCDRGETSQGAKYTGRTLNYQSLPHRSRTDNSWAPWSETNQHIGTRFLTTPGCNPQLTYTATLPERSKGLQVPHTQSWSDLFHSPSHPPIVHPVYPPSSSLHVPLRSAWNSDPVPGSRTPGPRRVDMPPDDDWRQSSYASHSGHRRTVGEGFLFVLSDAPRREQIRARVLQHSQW
Method in brief: as §1

[7] = biological target: USP7 (UniProt Q93009)
USP7, sequence (Q93009 whole entry, looked up): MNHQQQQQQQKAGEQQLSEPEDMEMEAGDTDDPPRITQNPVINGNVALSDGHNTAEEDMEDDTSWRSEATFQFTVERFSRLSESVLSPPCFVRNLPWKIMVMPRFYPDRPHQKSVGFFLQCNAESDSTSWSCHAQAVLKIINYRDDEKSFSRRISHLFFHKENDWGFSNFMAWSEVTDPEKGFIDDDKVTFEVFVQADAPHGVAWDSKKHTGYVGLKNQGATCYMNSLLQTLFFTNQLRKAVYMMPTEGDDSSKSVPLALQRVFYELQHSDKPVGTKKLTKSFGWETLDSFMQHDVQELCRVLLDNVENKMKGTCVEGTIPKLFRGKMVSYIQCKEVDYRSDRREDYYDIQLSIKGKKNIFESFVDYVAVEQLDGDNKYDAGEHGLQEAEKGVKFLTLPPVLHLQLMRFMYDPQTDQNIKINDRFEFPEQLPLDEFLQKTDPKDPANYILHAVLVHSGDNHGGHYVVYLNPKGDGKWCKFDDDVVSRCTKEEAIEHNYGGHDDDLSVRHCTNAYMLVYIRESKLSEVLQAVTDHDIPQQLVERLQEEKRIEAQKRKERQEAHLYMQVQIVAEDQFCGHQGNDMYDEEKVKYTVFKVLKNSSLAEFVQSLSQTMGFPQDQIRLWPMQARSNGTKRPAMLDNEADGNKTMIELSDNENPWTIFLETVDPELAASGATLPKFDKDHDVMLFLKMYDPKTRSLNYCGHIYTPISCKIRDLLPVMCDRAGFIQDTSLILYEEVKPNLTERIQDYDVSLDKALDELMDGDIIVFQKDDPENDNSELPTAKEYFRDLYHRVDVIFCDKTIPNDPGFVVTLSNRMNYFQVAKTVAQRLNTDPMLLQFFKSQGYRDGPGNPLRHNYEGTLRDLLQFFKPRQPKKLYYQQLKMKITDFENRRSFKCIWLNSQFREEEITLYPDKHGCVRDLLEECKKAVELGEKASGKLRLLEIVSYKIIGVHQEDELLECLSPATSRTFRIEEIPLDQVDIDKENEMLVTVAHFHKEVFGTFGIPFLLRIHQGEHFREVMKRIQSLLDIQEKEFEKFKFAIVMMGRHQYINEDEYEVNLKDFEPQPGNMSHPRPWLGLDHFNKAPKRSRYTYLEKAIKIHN
Method in brief: as §1

[8] = biological target: T5, USP8 (UniProt P40818)
T5 sequence (whole entry): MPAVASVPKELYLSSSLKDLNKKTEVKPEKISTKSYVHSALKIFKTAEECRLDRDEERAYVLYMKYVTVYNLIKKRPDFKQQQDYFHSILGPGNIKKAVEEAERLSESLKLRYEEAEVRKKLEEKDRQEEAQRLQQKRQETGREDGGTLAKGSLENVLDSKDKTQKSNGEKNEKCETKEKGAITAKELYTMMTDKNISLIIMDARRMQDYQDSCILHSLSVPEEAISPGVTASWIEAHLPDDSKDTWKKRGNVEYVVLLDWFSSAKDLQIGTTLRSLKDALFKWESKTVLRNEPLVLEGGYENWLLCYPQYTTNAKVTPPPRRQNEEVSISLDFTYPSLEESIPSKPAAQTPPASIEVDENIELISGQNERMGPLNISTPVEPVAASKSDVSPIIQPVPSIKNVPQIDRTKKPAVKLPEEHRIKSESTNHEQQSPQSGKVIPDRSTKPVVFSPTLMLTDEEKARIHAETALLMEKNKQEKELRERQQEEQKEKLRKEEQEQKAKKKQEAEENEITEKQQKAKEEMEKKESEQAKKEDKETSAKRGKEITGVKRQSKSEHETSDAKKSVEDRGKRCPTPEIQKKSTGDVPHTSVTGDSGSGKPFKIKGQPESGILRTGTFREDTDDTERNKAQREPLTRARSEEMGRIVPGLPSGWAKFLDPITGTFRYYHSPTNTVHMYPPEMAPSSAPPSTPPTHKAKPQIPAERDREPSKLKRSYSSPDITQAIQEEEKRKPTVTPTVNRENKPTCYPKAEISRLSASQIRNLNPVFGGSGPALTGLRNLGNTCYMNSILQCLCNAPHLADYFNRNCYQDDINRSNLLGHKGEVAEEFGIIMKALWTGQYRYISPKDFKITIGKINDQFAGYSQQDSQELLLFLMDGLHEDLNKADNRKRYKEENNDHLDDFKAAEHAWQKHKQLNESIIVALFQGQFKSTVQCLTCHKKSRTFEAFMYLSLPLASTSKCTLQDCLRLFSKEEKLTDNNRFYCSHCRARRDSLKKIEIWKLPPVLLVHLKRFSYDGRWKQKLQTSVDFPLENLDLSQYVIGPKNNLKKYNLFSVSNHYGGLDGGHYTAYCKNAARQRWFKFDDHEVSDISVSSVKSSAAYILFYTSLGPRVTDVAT
Method in brief: as §1

Measured: log2 ratio of Biotin-Ahx-Ub-VS probe labelling

CNC(=O)C1CCN(C(=O)CCl)CC1
inactive: [1] 0.308 | [2] 0.0795 | [3] 0.356 | [4] -0.0361 | [5] -0.203 | [6] 0.32 | [7] -0.171 | [8] -0.00406

From the supplement of paper PMC11732987, “Enantioselective OTUD7B fragment discovery through chemoproteomics screening and high-throughput optimisation” (Communications Chemistry, 2025)
